Yp Topo-I inh: Yersinia pestis topoisomerase I inhibitors, primary screen, biochemical, cleavage product accumulation, plate reader, single point; actives 0.064% (n = 360,000); Y. pestis Topo-I cleavage product accumulation; activity, % at 10 µM; AID 504884, 2011; in the data active means activity above about 50%, passing the limit was not always enough
Vc quorum ag: inducers of Vibrio cholerae quorum light production without autoinducers, primary screen, BH1578 luxS cqsA deficient, single point; activation, % at 18.7 µM; V. cholerae BH1578 lux reporter, luminescence, 6 h; actives 0.16% (n = 350,000); in the data active means activation mostly above about 9.7%, no sharp cut-off
Mtb hypoxia inh: PubChem AID 1159583; M. tuberculosis hypoxia-regulated fluorescent reporter, fluorescence; actives 0.1% (n = 300,000); fluorescence inhibition, % (no concentration beside the values); in the data active means fluorescence inhibition mostly above about 23%, no sharp cut-off; inactive means mostly below about 17%
Numbers without * were called inactive; i = inactive; / = no result given. Shown are actives, neighbours in structure and some others; about 0.29% of the full set was active somewhere.

SMILES | Yp Topo-I inh | Vc quorum ag | Mtb hypoxia inh
CCCCNC(=O)CN(c1cccc(F)c1)S(C)(=O)=O | -5 | -1 | /
Cc1cc(SCc2cc(=O)[nH]c3ccccc23)nc2ccccc12 | 3 | 1 | 10
Cc1c(N2C(=O)c3ccccc3C2=O)c(=O)n(-c2ccccc2)n1C | -2 | 17* | 8
CCc1ccc2c(c1)c1nnc(NN)nc1n2C | 7 | 1 | /
CCC(C)C1NC(=O)c2cc([N+](=O)[O-])cc(F)c2NCCCCC(C(N)=O)NC(=O)C(CCCCN)NC1=O (configuration not stated) | / | / | 9
CC(C)(C)OC(=O)CC1CC=CCC(CC(=O)NCCO)C(=O)NCC(c2ccccc2)OC1=O (configuration not stated) | / | / | 6
COc1ccccc1C(=O)OCC#CCSc1nnc(-c2cccc3ccccc23)o1 | 52* | 0 | 25
CCCOC(=O)Nc1sc2c(c1C(N)=O)CCCC2 | -16 | i | 5
CCC(=O)c1ccc(OC(=O)C2CCN(C3=NS(=O)(=O)c4ccccc43)CC2)cc1 | 3 | 0 | 5
N#C/C(=C(/O)c1ccc([N+](=O)[O-])o1)c1nc2ccccc2[nH]1 | 1 | 35* | 8
CN1CCN(CCCNc2nc3ccccc3c3nc(-c4ccccc4)nn23)CC1 | 0 | -1 | 17
COc1ccc(NC(=O)CSc2nnc(-c3ccncc3)n2C)cc1 | 7 | 0 | 3
CCCCn1c(=O)[nH]c(=O)c2c1nc(-c1ccc(CC)c([N+](=O)[O-])c1)n2C | / | / | 3
Oc1ccccc1N=Cc1ccc[nH]1 | -7 | -1 | 81*
CCN(CC(=O)NCc1ccc(F)cc1)C(=O)Cc1ccc(OC)cc1 | 10 | 0 | 1
Cc1c(C)n(Cc2ccc(F)cc2)c2ccc(C(=O)NCCN3CCOCC3)cc12 | 17 | 0 | 9
NC(=S)NN=C1CC(n2nnnc2-c2ccccc2Cl)C2COC1O2 (configuration not stated) | / | / | -1
O=C(Cn1nnc(-c2ccccc2)n1)NNC(=O)c1ccc(Br)cc1 | 56* | 0 | 1
CCC(=O)N1CCN(c2ccc(NC(=S)NC(=O)c3cccc([N+](=O)[O-])c3)cc2)CC1 | 5 | 33* | 6
CCC(C)N=Cc1c(Nc2ccccc2)nc2c(C)cccn2c1=O (configuration not stated) | 1 | 0 | 51*
Oc1ccc2ccccc2c1-c1sc(Nc2ccccc2)n[n+]1-c1ccc(F)cc1 | 99* | 0 | 2
CCCOc1ccc(C(=O)Nc2ccc(S(=O)(=O)N3C[C@@H]4C[C@@H](C3)c3cccc(=O)n3C4)cc2)cc1 | 67* | 0 | 5
Cc1ccc(Cn2ccc(NC(=O)c3cc(-c4cccs4)on3)n2)cc1 | 87* | 0 | 7
COc1ccc(OCC(=O)N2CCN(C(=O)COc3ccc(Br)cc3)CC2)cc1 | 4 | / | 12
CC(C)C[C@@H]1CN=C(N)N1C[C@@H]1CCCN1C[C@H](C)N1C[C@@H](Cc2ccccc2)N(CCc2ccc(Cl)c(Cl)c2)C1=N | -14 | i | /
SMILES | Yp Topo-I inh | Vc quorum ag | Mtb hypoxia inh
Cc1c(N/C(=N/S(=O)(=O)c2ccc(Cl)cc2)c2ccccc2)c(=O)n(-c2ccccc2)n1C | / | / | -1
COc1ccc(OC)c(NC(=O)COC(=O)CCC2CCCC2)c1 | 37 | -2 | 6
CCOC(=O)c1c(C)[nH]c(C)c1C(=O)COC(=O)c1cccc(S(=O)(=O)N(CC)CC)c1 | -6 | i | 1
CSc1ccccc1N=CC1=C(O)CC(C)(C)CC1=O | 9 | 18* | 6
CCn1c(O)c(N=N)c2ccccc21 | 8 | 0 | -4
O=C(NN=Cc1ccc(-c2ccccc2Cl)o1)c1ccccc1 | / | / | -6
NS(=O)(=O)c1cccc(NC(=O)COC(=O)c2ccc(S(=O)(=O)N3CCOCC3)cc2)c1 | -9 | i | 12*
COc1cc(/C=C2\SC(N)=NC2=O)ccc1OCC(=O)Nc1ccc(C)cc1 | 38 | 0 | 53*
Cc1ccc2cc(COC(=O)c3ccco3)c(=O)[nH]c2c1 | -5 | 17* | -1
CC(=O)Nc1ccc(SCC(CC(C)C)N2CCN(CCc3ccccc3)CCC2=O)cc1 (configuration not stated) | / | / | 7
O=C(Nc1ccc(S(=O)(=O)N2CCOCC2)cc1)c1ccc([N+](=O)[O-])s1 | -4 | 1 | 38*
NC(=O)c1sc2nc(-c3ccco3)ccc2c1N | -2 | 32* | /
COc1ccccc1-c1cnnc(NN=Cc2ccc(-c3cccc(Br)c3)o2)n1 | / | / | 0
COC(=O)[C@@]12CCCCN1C(c1ccc(-c3ccc(F)cc3)cc1)C1C(=O)N(C)C(=O)C12 (some centres not stated) | / | / | 9
CCOC(=O)C1=C(N)N(c2ccccc2)C(=O)C1 | -6 | 6 | /

Bioassay records: PubChem, several laboratories
